PABP FP inh: PABP poly(A) RNA binding inhibitors, primary screen, biochemical, fluorescence polarization, uHTS; Polyadenylate-binding protein 1 (Homo sapiens), P11940; hit rate 1% among 290,000; inhibition, % at 35 µM;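 further: calls also rest on retests at 20 µM and on dose response follow-up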
Target sequence (P11940 whole entry, looked up): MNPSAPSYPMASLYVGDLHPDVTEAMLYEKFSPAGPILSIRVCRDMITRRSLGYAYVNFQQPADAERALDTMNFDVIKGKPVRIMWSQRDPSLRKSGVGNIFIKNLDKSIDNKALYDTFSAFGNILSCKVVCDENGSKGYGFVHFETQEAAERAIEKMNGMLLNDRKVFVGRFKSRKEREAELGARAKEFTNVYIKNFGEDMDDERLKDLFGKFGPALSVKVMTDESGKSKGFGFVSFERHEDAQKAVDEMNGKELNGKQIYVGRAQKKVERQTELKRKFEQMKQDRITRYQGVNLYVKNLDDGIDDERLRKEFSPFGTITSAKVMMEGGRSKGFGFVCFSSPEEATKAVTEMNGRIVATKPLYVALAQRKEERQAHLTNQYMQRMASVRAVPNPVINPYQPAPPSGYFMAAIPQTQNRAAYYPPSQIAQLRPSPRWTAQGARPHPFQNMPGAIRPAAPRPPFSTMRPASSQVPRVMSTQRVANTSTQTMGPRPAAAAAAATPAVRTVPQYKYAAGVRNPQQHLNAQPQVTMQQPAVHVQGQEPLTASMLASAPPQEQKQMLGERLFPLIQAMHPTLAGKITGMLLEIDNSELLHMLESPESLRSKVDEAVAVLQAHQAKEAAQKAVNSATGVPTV
PABP1 MLLE inh: inhibitors of PABP1 MLLE–PAM2 peptide binding, primary screen, biochemical, fluorescence polarization, FITC-PAM2, GST-MLLE | Polyadenylate-binding protein 1 (Homo sapiens), P11940 | inhibition, % at 20 µM | hit rate 0.36% among 360,000; in the data active means inhibition above about 35%, passing the limit was not always enough;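 further: plate controls were DMSO wells with GST-MLLE for no effect and wells lacking GST-MLLE protein for full effect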
GRK2 aptamer HTS: compounds blocking aptamer binding on GRK2 – biochemical, human GRK2, bead flow cytometry, HTS, primary screen; Beta-adrenergic receptor kinase 1 (Homo sapiens), P25098; FAM-aptamer displacement from GRK2; inhibition of aptamer binding, % at 10 µM; hit rate 0.59% among 330,000; AID 488847, 2010;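 active means inhibition of aptamer binding above 40%, roughly 3 SD of noise, on plates passing a quality check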;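 further: median bead fluorescence of bound FAM aptamer so fluorescent compounds give negative values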
PERK inhibitor: block of dimerizer-induced PERK translation repression, primary screen, PERK inhibitor project, CHO PERK-DD cells, SEAP luminescence, HTS | inhibition, % at 5.6 µM | CHO PERK-DD fusion, SEAP luminescence translation reporter | Eukaryotic translation initiation factor 2-alpha kinase 3 (Homo sapiens), Q9NZJ5 | hit rate 0.17% among 220,000;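 active means inhibition above the mean inhibition of all tested compounds plus 3 SD, set separately per screening campaign, cut at about 2.9% in these data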;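 further: PERK kinase domain activated by AP20187 dimerizer at 100 nM; 0% = DMSO with dimerizer and 100% = rapamycin at 8.4 µM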
eIF4H FP inh: human eIF4H binding inhibitors, primary screen, translation initiation inhibitor project, biochemical, uHTS, fluorescence polarization; hit rate 0.94% among 290,000; Eukaryotic translation initiation factor 4H (Homo sapiens), Q15056; eIF4H fluorescence polarization binding assay; inhibition, % at 35 µM;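 further: calls also rest on retests at 20 µM and on dose response follow-up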
* hit, by the source's call; i = inactive; ? = inconclusive; . = not tested or not shown; + = active, no number. This is a sample that favours compounds with a hit; in the whole collection about 1.9% have one here. Unless noted, how the calls were made is not given here.

SMILES	PABP FP inh	PABP1 MLLE inh	GRK2 aptamer HTS	PERK inhibitor	eIF4H FP inh
CCOC(=O)C1CCN(Cc2c(O)ccc3ccccc23)CC1	-8	13	0	0	0
CC1=NN(c2ccc(Cl)c(C(=O)O)c2)C(=O)/C1=C\c1ccc(-c2ccc(C(=O)O)cc2)o1	11	16	.	1	52*
CCOC(=O)c1[nH]c2ccccc2c1NC(=S)Nc1cccc(C)c1C	15	41*	0	0	-1
COCCn1c(C)cc(/C=C(\C#N)C(=O)OCC(=O)Nc2ccc(S(N)(=O)=O)cc2)c1C	.	-82	.	.	.
Cc1ccc(-c2nc3cnccn3c2Nc2c(C)cccc2C)o1	15	39*	2	1	10
COc1ccc2c(c1)CC/C(=C\Nc1ccc3c(c1)OCO3)C2=O	58*	-92	3	0	66*
Cc1c(C(=O)N2CCN(c3ncccn3)CC2)oc2ccc(Cl)cc12	.	0	0	.	.
CCOc1ccc(-c2cn[nH]c2N)cc1	1	-7	4	0	6
Cc1cc(C)c(S(=O)(=O)N2CCN(CCN3C(=O)c4cccc5cccc(c45)C3=O)CC2)cc1[N+](=O)[O-]	9	.	.	0	9
COc1ccc(-n2c(C)cc(/C=C3\SC(=S)N(Cc4ccco4)C3=O)c2C)cc1	6	-127	0	0	36
Cc1nnc(N/N=C/c2ccc(-c3ccc(Br)cc3)o2)n1N	-10	2	2	1	8
O=C(CSc1ccccn1)Nc1cccc2ccccc12	59*	-75	4	2	1.8*
COc1cc(F)c(C2=CC(=O)C[C@H](c3ccc4c(c3)OCO4)C2)cc1F	.	13	0	.	.
COCC(C)n1c(SCC(=O)Nc2nccs2)nc2ccccc2c1=O (stereo not given)	.	44*	4	.	.
O=C(CN1CCN(c2ccccc2O)CC1)Nc1ccc2c(c1)CCC2	87*	-7	0	1	2.2*
Cc1cc(=O)n(CC(C)C)c(O)c1C#N	68*	-1	3	1	119*
CCn1c(N)c(C(=O)NC2CCCCC2)sc1=S	-5	42*	2	-1	2
O=C(O)c1ccccc1NCc1cccnc1	.	12	1	.	.
CCc1c(O)nc(SCC(=O)N2CCc3cc(OC)c(OC)cc3[C@@H]2C)[nH]c1=O	-5	43*	2	.	0
CN1CCc2nc(SCC(=O)Nc3ccc(F)cc3)c(C#N)cc2C1	4	.	57*	0	9
CC[n+]1c(/C=C/C=C/N(C(C)=O)c2ccccc2)sc2cc(OC)ccc21	10	.	80*	0	?
CC(Oc1ccccc1Cl)C(=O)Nc1ccc(S(=O)(=O)N2CCN(C)CC2)cc1 (stereo not given)	.	40*	.	.	.
COc1ccc(N2CCN(c3nc(=S)n(-c4ccccc4)c(C)c3C(C)=O)CC2)cc1	59*	-14	0	0	68*
CCOC(=O)c1ccc(NC(=O)CC2Sc3ncnn3C2=O)cc1 (stereo not given)	-12	42*	0	0	-2
COc1cccc(-c2nc(=S)c3c(n2CCCO)CCCC3)c1	-6	41*	0	0	12
SMILES	PABP FP inh	PABP1 MLLE inh	GRK2 aptamer HTS	PERK inhibitor	eIF4H FP inh
Cc1nnc(SCC(=O)NCc2ccco2)[nH]c1=O	34*	13	5	2	57*
CSC(=Nc1ccccc1)Nc1ccccc1	3	9	0	2.9*	-10
Cc1[nH]c2ccccc2c1N=Nc1ccccc1C(=O)O	4.5*	-16	2	-1	99
NS(=O)(=O)c1ccc(NC(=S)NC(=O)c2ccc(-c3ccccc3)cc2)cc1	3	43*	0	1	2
Nc1nnc2cc(Br)ccc2n1	.	75*	.	.	.
COc1ccc2c3c(cccc13)N(C)N=C2C	?	95*	17	0	100*
CCOC(=O)c1cc2c(ccn2C)n1CC(=O)N(Cc1ccccc1)c1ccccc1	14	41*	7	0	12
O=C(CN(Cc1ccccc1Cl)C(=O)c1csnn1)NCc1ccc2c(c1)OCO2	-7	8	2	.	-6
C[n+]1ccccc1/C=C/c1c(F)cccc1F	76*	-106	0	.	63
O=c1c2sc3nc(N4CCOCC4)c4c(c3c2ncn1C(c1ccccc1)c1ccccc1)CCCC4	.	2	.	.	.
Nc1nonc1-c1nc2ccccc2n1CC(=O)N/N=C/c1ccc(-c2cccc(C(=O)O)c2)o1	+	3	.	1	86*
Cc1ccc(-c2cc(C(=O)NCc3ccco3)c3ccccc3n2)o1	28*	16	0	0	86*
Cc1ccccc1NC(=O)c1sc2nc3c(c(-c4ccco4)c2c1N)CCC3	58*	14	1	-1	88*
COc1cc(C(=O)Nc2cc(-c3cn4cccnc4n3)ccc2C)cc(OC)c1OC	20	14	1	1	-6
COc1ccc(NC(=O)c2cc(C3CCCCN3C(=O)CCCc3ccccc3)on2)c(C)c1 (stereo not given)	.	-5	.	.	.
c1cc2c(cc1C1CCCCC1)c1c3n2CCN=C3CCC1	36	-32	0	0	-10
CCCCn1c(N)c(C(=S)NC(=O)CC(C)C)c(=O)n(C)c1=O	3	41*	.	0	6
O=C(Nc1nc(=O)c2ccccc2s1)c1ccc(F)cc1	-7	38*	0	0	-3
COc1ccc(S(=O)(=O)N2CCN(C(=O)/C=C/c3ccco3)CC2)cc1	.	7	.	.	.
O=C(/C=C/c1ccc(OCCCF)cc1)Nc1ccnc(-c2cccnc2)n1	+	-63	3	0	102*
CC(C)CC(=O)NC(=S)Nc1ccc(NC(=O)c2ccco2)cc1	-5	20	0	-2	-2
Cc1ccc(-n2c(C)nnc2SCC(=O)N(C)C2CCS(=O)(=O)C2)cc1 (stereo not given)	.	-3	0	.	.
Cc1occc1C(=O)Nc1nnc(-c2cccs2)s1	-1	-12	2	0	-1
Cc1ccc2nc(-c3ccc(N4C(=NC(=O)CCC(=O)O)SC5CS(=O)(=O)CC54)cc3)sc2c1 (stereo not given)	+	-10	16	0	70*
CCc1ccc(-c2csc(NC(=O)C3=NN(c4ccccc4)C(=O)CC3)n2)cc1	56	-18	0	0	+

Assay outcomes deposited in PubChem by several laboratories.
